Among all 420,000 compounds or so, about 64,000 (15%) were called active. Another 27% or so got no clear call; they are omitted. Calls come from the whole dose curve; as a rule, active = well fitted inhibition curve with a large enough effect; inconclusive = small, poorly fitted or top-dose-only effect; inactive = flat fitted curve, though single readings scatter. Not all results are given here. Peptide text beside a SMILES is read from it. * marks the point of attachment. Bz = O=C(c1ccccc1)*
% is set by controls: 0 for no effect and ±100 for the full control effect; potency is the fitted concentration of half-maximal effect.

A short description of the experiment: qHTS for Inhibitors of human tyrosyl-DNA phosphodiesterase 1 (TDP1): qHTS in cells in absence of CPT. Note: nearly all actives have a fitted effect of over 55% in size. The conditions noted are these: DT40 Tdp1-/- hTDP1 cells, no CPT, ATP luminescence, 48 h; activity change, negative = growth inhibition: at 46.2 µM (top of the series). Summed up: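 Luminescent ATP content (CellTiter-Glo) served as the growth readout. Knockout chicken DT40 cells expressing human TDP1 were exposed to compounds without camptothecin for a minimum 48 hr at 37 °C.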
With `O=c1[nH]nc(CSCc2ccccc2Cl)[nH]1`, the “activity change, negative = growth inhibition” value was 0.525% (inactive).
`CC(C)(C)OC(=O)N/N=C/c1ccc(C(=O)O)cc1`: the “activity change, negative = growth inhibition” value is -1.61% (inactive).
With `C#CCOc1ccc(C2CC(=O)Nc3c2c(C)nn3-c2nc(C)cc(C)n2)cc1` (stereo not drawn), the Potency was 20.6 µM (active).
In the case of `C=CCCN(Cc1ccccc1)S(=O)(=O)c1ccccc1Br`, the “activity change, negative = growth inhibition” value was -24.9% (inactive).
Regarding `Cc1ccccc1NC(=O)c1c(NC(=O)c2ccccc2F)sc2c1CCC(C)C2` (stereo not drawn), the “activity change, negative = growth inhibition” value was -5.64% (inactive).
On the same count and under the same terms, to `CCOc1c(N2CCCCC2)c(=O)c1=O` belongs -12.1% (inactive); to `COc1ccc2[nH]c3c(c2c1)CCN1C(=O)C(CC(=O)NCc2cccc(C(F)(F)F)c2)C[C@H](C(=O)N2CCOCC2)[C@@]31C` (stereo partly drawn), -25.2% (inactive).
Turning to `O=C(NC(Cc1ccccc1)C(=O)N1CCCC1C(=O)O)c1ccccc1` (stereo not drawn) (Bz-Phe-Pro-OH; configuration not given here), the “activity change, negative = growth inhibition” value was 2.72% (inactive).
Same read-out and setting: to `COc1ccc(CCNC(=O)COc2cc(C)cc3oc(=O)c(C)c(C)c23)cc1OC` belongs -14.7% (inactive).
As to `O=C1/C(=C\c2ccc(O)cc2)CCC1CNc1ccc(Cl)cc1` (stereo not drawn), the Potency is 3.26 µM (active).
As to `CN1CCN(CCNC(=O)Nc2ccc([N+](=O)[O-])cc2)CC1`, the “activity change, negative = growth inhibition” value is -27.3% (inactive).
On to `CCCc1ccc(OCc2ccc(C(=O)N/N=C/c3cccc([N+](=O)[O-])c3)o2)c(OC)c1`, for which the Potency was 6.51 µM (active).
Take `Cn1c(=O)[nH]c(=O)c2c1[nH]c(=S)n2Cc1ccccc1`: the “activity change, negative = growth inhibition” value was 26.7% (inactive).
Regarding `O=C(Cn1ccc2cc(S(=O)(=O)N3CCCC3)ccc21)NCc1ccccc1`, the Potency was 9.2 µM (active).
In the case of `CCOc1ccc(N2C(=O)CN(c3cccc4ccccc34)C2=S)cc1`, the “activity change, negative = growth inhibition” value is -24.5% (inactive).
With `O=C(Nc1cccc(-c2nc3ccccc3[nH]2)c1)c1ccc(C(=O)Nc2cccc(-c3nc4ccccc4[nH]3)c2)cc1`, the Potency is 18.4 µM (active).
For the compound `CC(C)NC(=S)N1CCN(S(C)(=O)=O)CC1`, the “activity change, negative = growth inhibition” value was 1.33% (inactive).
On to `CCOC(=O)c1sc(NC(=O)/C=C/c2ccc(C(C)C)cc2)c(C(=O)OCC)c1C`, for which the “activity change, negative = growth inhibition” value is -21.3% (inactive).
Same read-out and setting: to `CN(C)S(=O)(=O)c1ccc(Cl)c(NC(=O)COC(=O)CC(NC(N)=O)c2ccc(Cl)cc2)c1` (stereo not drawn) belongs 6.6% (inactive); to `COc1ccc(N2CCN(C(=O)CN3C(=O)COc4ccccc43)CC2)cc1`, -18.9% (inactive).
Take `O=C(NCc1ccc2c(c1)OCO2)c1sccc1Br`: the “activity change, negative = growth inhibition” value is -12.3% (inactive).
Same read-out and setting: to `NC(=O)CSc1nc2c(oc3ccccc32)c(=O)n1Cc1ccccc1` belongs -16.9% (inactive); to `O=C(Cn1cc(C(F)(F)F)ccc1=O)Nc1ccc2c(c1)OCCO2`, -7.57% (inactive); to `CCOC(=O)CSc1nc2ccc(C)cc2[nH]1`, -12.5% (inactive).
Take `CC[C@]12c3[nH]c4ccc(OC)cc4c3CCN1C(=O)C(CC(=O)NCCN1CCOCC1)C[C@@H]2C(=O)N1CCN(C(=O)C2CC2)CC1` (stereo partly drawn): the “activity change, negative = growth inhibition” value is -4.6% (inactive).
Regarding `Cc1nn(-c2ccccc2)c(Cl)c1/C=C/C(=O)c1ccc(O)cc1`, the Potency was 16.4 µM (active).
With `Cc1ccc(NC(=O)NNC(=O)c2sccc2-n2cccc2)cc1`, the “activity change, negative = growth inhibition” value was -19.7% (inactive).
As for `COc1cc(C(=O)N2CCC(c3ccncc3)CC2)cc(OC)c1OC`, the “activity change, negative = growth inhibition” value is -23.6% (inactive).
